Assay results reported in PubChem BioAssay (NCI).
The panel holds about 79,000 compounds, 15% with a hit somewhere; the sample as a whole holds those more often. Values without a mark were called inactive. Activity calls are given as the source filed them. Cut-off read from the data, not from the text of the source: active = growth inhibition above about 70%; inactive = the rest.

Key:
[1] = NCI Yeast Anticancer Drug Screen. Data for the rad52 strain (AID 147);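 note: 0% = growth of vehicle-treated control cultures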; details: S. cerevisiae rad52 mutant growth inhibition, hits give high values
Outline: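 Compounds are applied to a genetically defined yeast strain lacking normal DNA damage repair, and inhibition of growth is expressed relative to cultures given vehicle only.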

[2] = NCI Yeast Anticancer Drug Screen. Data for the wt1 strain (AID 149);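 note: 0% = growth of vehicle-treated wt1 cultures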; details: S. cerevisiae wt1 strain (SPY 50644) growth inhibition, hits give high values
Outline: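 Each compound is tested on wt1 yeast and the loss of growth versus vehicle gives the inhibition value.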

[3] = NCI Yeast Anticancer Drug Screen. Data for the rad50EPP+ strain (AID 151);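 note: 0% = growth of vehicle-treated control cultures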; details: S. cerevisiae rad50 mutant strain, hits give high values
Outline: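 Compounds were applied to the rad50EPP+ yeast strain, which bears a defined DNA repair alteration, and growth inhibition was determined relative to vehicle-treated cultures.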

[4] = NCI Yeast Anticancer Drug Screen. Data for the mgt1 strain (AID 153); details: S. cerevisiae mgt1 mutant growth inhibition, hits give high values
Outline: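 Strain: mgt1 yeast, one of a set carrying defined DNA damage repair or cell cycle control alterations. Compound-treated growth compared with vehicle.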

[5] = NCI Yeast Anticancer Drug Screen. Data for the rad50 strain (AID 155);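 note: 0% = growth of vehicle-only cultures of the same strain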; details: S. cerevisiae rad50 strain growth inhibition, hits give high values
Outline: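 Vehicle-treated cultures provide the reference for the growth inhibition reported for compound-exposed, repair-deficient yeast.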

[6] = NCI Yeast Anticancer Drug Screen. Data for the mec2-1 strain (AID 157); details: S. cerevisiae mec2-1 strain, hits give high values
Outline: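 Strain: mec2-1 (DNA repair/cell cycle alteration). Compound exposure, then growth measured; inhibition expressed relative to vehicle.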

[7] = NCI Yeast Anticancer Drug Screen. Data for the rad14 strain (AID 159);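 note: 0% = growth of vehicle-treated control cultures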; details: S. cerevisiae rad14 strain growth inhibition, hits give high values
Outline: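 Inhibition of growth is reported for a repair-deficient yeast mutant following compound treatment, calculated relative to cultures that received vehicle.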

[8] = NCI Yeast Anticancer Drug Screen. Data for the sgs1 mgt1 strain (AID 161);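 note: 0% = growth of cultures given vehicle only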; details: S. cerevisiae sgs1 mgt1 strain, hits give high values
Outline: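 Mutant yeast exposed to compound; growth scored against vehicle-only wells.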

[9] = NCI Yeast Anticancer Drug Screen. Data for the CLN2oe strain (AID 163);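 note: 0% = growth of vehicle-only control cultures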; details: S. cerevisiae CLN2oe strain, hits give high values
Outline: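 Growth of a genetically modified yeast strain is measured after compound exposure and compared with cultures given vehicle alone.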

[10] = NCI Yeast Anticancer Drug Screen. Data for the cln2 rad14 strain (AID 165);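 note: 0% = growth equal to vehicle treated cultures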; details: S. cerevisiae cln2 rad14 strain, hits give high values
Outline: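 Compounds are applied to the cln2 rad14 yeast strain, and growth is then compared with that of vehicle-treated cultures to give inhibition.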

[11] = NCI Yeast Anticancer Drug Screen. Data for the bub3 strain (AID 167); details: S. cerevisiae bub3 mutant strain, hits give high values
Outline: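 Mutant yeast screening strain plus compound; vehicle-treated cultures serve as the 0% inhibition reference.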

[12] = NCI Yeast Anticancer Drug Screen. Data for the wt2 strain (AID 169); details: S. cerevisiae wt2 strain growth inhibition, hits give high values
Outline: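 This strain belongs to a panel of yeast strains with defined genetic alterations in DNA damage repair or cell cycle control. Compounds are applied, and growth inhibition is measured against vehicle-treated cultures.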

[13] = NCI Yeast Anticancer Drug Screen. Data for the sgs1 strain (AID 173);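 note: 0% = growth of vehicle-only control cultures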; details: S. cerevisiae sgs1 mutant, hits give high values
Outline: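 Growth of a yeast strain bearing a defined genetic alteration is measured after compound treatment. Inhibition is expressed relative to vehicle-only controls.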

[14] = NCI Yeast Anticancer Drug Screen. Data for the mlh1 rad18 strain (AID 175); details: S. cerevisiae mlh1 rad18 strain growth inhibition, hits give high values
Outline: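 Read-out is yeast growth inhibition, calculated against vehicle-only controls. The compound was applied to a strain engineered with DNA damage repair alterations.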

[15] = NCI Yeast Anticancer Drug Screen. Data for the rad18 strain (AID 177); details: S. cerevisiae rad18 mutant growth inhibition, hits give high values
Outline: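 Growth of the mutant yeast strain after compound exposure, normalised to vehicle-only cultures.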

[16] = NCI Yeast Anticancer Drug Screen. Data for the mlh1 strain (AID 171);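 note: 0% = growth of vehicle-treated control cultures of the same strain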; details: S. cerevisiae mlh1 strain growth inhibition, hits give high values
Outline: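 Growth of the mutant yeast strain after compound exposure, expressed as inhibition relative to vehicle-only controls.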

[17] = at 5.0 µM (retest, dose inferred, filed as 0.5)
[18] = at 50.0 µM (retest, dose inferred, filed as 5.0)

CN(Cc1cnc2nc(N)nc(N)c2n1)c1ccc(C(=O)N[C@@H](CCC(=O)O)C(=O)O)cc1
growth inhibition ([1]; at 1.2 µM): -2%
growth inhibition ([1]; at 3.7 µM): -1%
growth inhibition ([1]; at 11.0 µM): 8%
growth inhibition ([1]; at 33.0 µM): 41%
growth inhibition ([1]; at 100.0 µM): 85% (active)
growth inhibition ([2]; at 1.2 µM): -1%
growth inhibition ([2]; at 3.7 µM): -3%
growth inhibition ([2]; at 11.0 µM): -3%
growth inhibition ([2]; at 33.0 µM): 6%
growth inhibition ([2]; at 100.0 µM): 24%
growth inhibition ([3]; at 1.2 µM): -2%
growth inhibition ([3]; at 3.7 µM): -4%
growth inhibition ([3]; at 11.0 µM): -5%
growth inhibition ([3]; at 33.0 µM): 1%
growth inhibition ([3]; at 100.0 µM): 21%
growth inhibition ([4]; at 1.2 µM): -1%
growth inhibition ([4]; at 3.7 µM): -3%
growth inhibition ([4]; at 11.0 µM): -4%
growth inhibition ([4]; at 33.0 µM): 1%
growth inhibition ([4]; at 100.0 µM): 28%
growth inhibition ([5]; at 1.2 µM): -2%
growth inhibition ([5]; at 3.7 µM): 1%
growth inhibition [5, 17]: -2%
growth inhibition ([5]; at 11.0 µM): 6%
growth inhibition ([5]; at 33.0 µM): 38%
growth inhibition [5, 18]: 82% (active)
growth inhibition ([5]; at 50.0 µM): 88.6% (active)
growth inhibition ([5]; at 100.0 µM): 85% (active)
growth inhibition ([6]; at 1.2 µM): 1%
growth inhibition ([6]; at 3.7 µM): 2%
growth inhibition [6, 17]: 14%
growth inhibition ([6]; at 11.0 µM): 17%
growth inhibition ([6]; at 33.0 µM): 88% (active)
growth inhibition [6, 18]: 94% (active)
growth inhibition ([6]; at 50.0 µM): 97.9% (active)
growth inhibition ([6]; at 100.0 µM): 96% (active)
growth inhibition ([7]; at 1.2 µM): -1%
growth inhibition ([7]; at 3.7 µM): -5%
growth inhibition ([7]; at 11.0 µM): -7%
growth inhibition ([7]; at 33.0 µM): 14%
growth inhibition ([7]; at 100.0 µM): 72% (active)
growth inhibition [8, 17]: -3%
growth inhibition [8, 18]: 64%
growth inhibition ([8]; at 50.0 µM): 82.5% (active)
growth inhibition ([9]; at 1.2 µM): 0%
growth inhibition ([9]; at 3.7 µM): 0%
growth inhibition ([9]; at 11.0 µM): -7%
growth inhibition ([9]; at 33.0 µM): -16%
growth inhibition ([9]; at 100.0 µM): 20%
growth inhibition [10, 17]: -1%
growth inhibition [10, 18]: 22%
growth inhibition ([10]; at 50.0 µM): -6.4%
growth inhibition ([11]; at 1.2 µM): 2%
growth inhibition ([11]; at 3.7 µM): -1%
growth inhibition [11, 17]: -7%
growth inhibition ([11]; at 11.0 µM): -7%
growth inhibition ([11]; at 33.0 µM): -4%
growth inhibition [11, 18]: 63%
growth inhibition ([11]; at 50.0 µM): 90.5% (active)
growth inhibition ([11]; at 100.0 µM): 40%
growth inhibition ([12]; at 1.2 µM): -3%
growth inhibition ([12]; at 3.7 µM): -4%
growth inhibition ([12]; at 11.0 µM): -4%
growth inhibition ([12]; at 33.0 µM): 12%
growth inhibition ([12]; at 100.0 µM): 47%
growth inhibition ([13]; at 1.2 µM): -2%
growth inhibition ([13]; at 3.7 µM): -3%
growth inhibition ([13]; at 11.0 µM): 3%
growth inhibition ([13]; at 33.0 µM): 27%
growth inhibition ([13]; at 100.0 µM): 63%
growth inhibition [14, 17]: -2%
growth inhibition [14, 18]: 58%
growth inhibition ([14]; at 50.0 µM): 87.8% (active)
growth inhibition ([15]; at 1.2 µM): -2%
growth inhibition ([15]; at 3.7 µM): 0%
growth inhibition ([15]; at 11.0 µM): 4%
growth inhibition ([15]; at 33.0 µM): 30%
growth inhibition ([15]; at 100.0 µM): 80% (active)

COc1cc(C2SCC(=O)N2c2nnc(C(F)(F)F)s2)cc(OC)c1OC (stereo unspecified)
growth inhibition ([1]; at 1.2 µM): -1%
growth inhibition ([1]; at 3.7 µM): -3%
growth inhibition ([1]; at 11.0 µM): -2%
growth inhibition ([1]; at 33.0 µM): -3%
growth inhibition ([1]; at 100.0 µM): -5%
growth inhibition ([2]; at 1.2 µM): -84%
growth inhibition ([2]; at 3.7 µM): -3%
growth inhibition ([2]; at 11.0 µM): -3%
growth inhibition ([2]; at 33.0 µM): -1%
growth inhibition ([2]; at 100.0 µM): -3%
growth inhibition ([3]; at 1.2 µM): -4%
growth inhibition ([3]; at 3.7 µM): -2%
growth inhibition ([3]; at 11.0 µM): 3%
growth inhibition ([3]; at 33.0 µM): -2%
growth inhibition ([3]; at 100.0 µM): 0%
growth inhibition ([4]; at 1.2 µM): -1%
growth inhibition ([4]; at 3.7 µM): -2%
growth inhibition ([4]; at 11.0 µM): -5%
growth inhibition ([4]; at 33.0 µM): -1%
growth inhibition ([4]; at 100.0 µM): -4%
growth inhibition ([5]; at 1.2 µM): -1%
growth inhibition ([5]; at 3.7 µM): -2%
growth inhibition [5, 17]: -5%
growth inhibition ([5]; at 11.0 µM): -2%
growth inhibition ([5]; at 33.0 µM): 0%
growth inhibition [5, 18]: -18%
growth inhibition ([5]; at 50.0 µM): 18.1%
growth inhibition ([5]; at 100.0 µM): -5%
growth inhibition ([6]; at 1.2 µM): -4%
growth inhibition ([6]; at 3.7 µM): 2%
growth inhibition [6, 17]: 0%
growth inhibition ([6]; at 11.0 µM): 4%
growth inhibition ([6]; at 33.0 µM): 1%
growth inhibition [6, 18]: -4%
growth inhibition ([6]; at 50.0 µM): 20.9%
growth inhibition ([6]; at 100.0 µM): -1%
growth inhibition ([7]; at 1.2 µM): -2%
growth inhibition ([7]; at 3.7 µM): -2%
growth inhibition ([7]; at 11.0 µM): -1%
growth inhibition ([7]; at 33.0 µM): -2%
growth inhibition ([7]; at 100.0 µM): -4%
growth inhibition [8, 17]: -4%
growth inhibition [8, 18]: 2%
growth inhibition ([8]; at 50.0 µM): 0.1%
growth inhibition ([9]; at 1.2 µM): -7%
growth inhibition ([9]; at 3.7 µM): 1%
growth inhibition ([9]; at 11.0 µM): -2%
growth inhibition ([9]; at 33.0 µM): 0%
growth inhibition ([9]; at 100.0 µM): -8%
growth inhibition [10, 17]: -7%
growth inhibition [10, 18]: -10%
growth inhibition ([10]; at 50.0 µM): -12.5%
growth inhibition ([11]; at 1.2 µM): 6%
growth inhibition ([11]; at 3.7 µM): 12%
growth inhibition [11, 17]: 31%
growth inhibition ([11]; at 11.0 µM): 28%
growth inhibition ([11]; at 33.0 µM): 41%
growth inhibition [11, 18]: 50%
growth inhibition ([11]; at 50.0 µM): 43.1%
growth inhibition ([11]; at 100.0 µM): 48%
growth inhibition ([16]; at 1.2 µM): -3%
growth inhibition ([16]; at 3.7 µM): -2%
growth inhibition ([16]; at 11.0 µM): 0%
growth inhibition ([16]; at 33.0 µM): -1%
growth inhibition ([16]; at 100.0 µM): -2%
growth inhibition ([13]; at 1.2 µM): -3%
growth inhibition ([13]; at 3.7 µM): -2%
growth inhibition ([13]; at 11.0 µM): -3%
growth inhibition ([13]; at 33.0 µM): -1%
growth inhibition ([13]; at 100.0 µM): -1%
growth inhibition [14, 17]: -4%
growth inhibition [14, 18]: -9%
growth inhibition ([14]; at 50.0 µM): 0.35%
growth inhibition ([15]; at 1.2 µM): -2%
growth inhibition ([15]; at 3.7 µM): -2%
growth inhibition ([15]; at 11.0 µM): -1%
growth inhibition ([15]; at 33.0 µM): -2%
growth inhibition ([15]; at 100.0 µM): -2%
